Results taken from PubChem BioAssay AID624296 (National Center for Advancing Translational Sciences (NCATS), 2012).
About 9,900 (2.8%) of roughly 350,000 compounds were called active. Another 15% or so got no clear call; they are omitted. Calls follow the shape of the dose curve; as a rule, active = well fitted activation curve with a large enough effect; inconclusive = small, poorly fitted or top-dose-only effect; inactive = no such curve, though single readings can be large or run the other way. The list comes from a sample in which actives are over-represented; it also holds similar structures and randomly drawn compounds.

test: A quantitative high throughput screen for small molecules that induce DNA re-replication in MCF 10a normal breast cells.; also: nearly all actives have a fitted effect of over 50% in size; as to activity, positive = re-replication: % of control where 0% means no effect; details: MCF 10A DNA re-replication, Hoechst nuclear intensity, 48 h; series mostly up to 46.1 µM; activity, positive = re-replication: at the top concentration
Potency is read from the fitted curve at half-maximal effect.

SMILES | activity, positive = re-replication | Potency
CC(C)COc1ccc(C(=O)NNC(=O)CCC(=O)c2cccs2)cc1 | -7.87% (inactive) | 
Cc1ccc(CSc2ccc(S(=O)(=O)N3CCCCC3)cn2)cc1 | 14% (inactive) | 
CCCC(CNC(=O)COC(=O)C1=NNC(=O)CC1)c1ccc(Cl)cc1Cl (stereo not drawn) | -31% (inactive) | 
CC(C)c1cc(NCc2ccccn2)n2c(nc3ccccc32)c1C#N | 14.3% (inactive) | 
CCOC(=O)CCCCCC(=O)Nc1ccc2c(c1)CC(=O)N([C@@H](C)CO)C[C@H](C)[C@@H](CN(C)Cc1ccccc1)O2 | -21.7% (inactive) | 
CCOCCCNC(=O)c1cc2c(=O)n3ccccc3nc2s1 | 0.195% (inactive) | 
Cc1cc(C)c2c3c(sc2n1)C(c1ccccc1)C(C#N)=C(N)O3 (stereo not drawn) |  | 2.82 µM (active)
CC(=O)c1cccc(-c2ccc(CN3C(CC(C)C)C(=O)N(Cc4cn(CC5CCCCC5)nn4)CCS3(=O)=O)cc2)c1 (stereo not drawn) | 24.9% (inactive) | 
COC(=O)c1sc2ncccc2c1OCc1ccc(Cl)cc1Cl | -182% [at 0.0737 µM] (inactive) | 
CCN1CCN(CCNC(=O)c2ccc(/C=C3/Sc4ccccc4N(Cc4cccc(C)c4)C3=O)cc2)CC1 |  | 6.51 µM (active)
O=C(CCC(=O)N1CCN(S(=O)(=O)c2ccc(Cl)cc2)CC1)NCc1cccc(C(F)(F)F)c1 | 7.94% (inactive) | 
CC1CCCCC1NCC(=O)Nc1ccccc1C(=O)Nc1ccccc1 (stereo not drawn) | 6.18% (inactive) | 
O=C(O)CCn1cc(/C=C/C(=O)c2ccc(Cl)cc2)c(-c2cccc(Br)c2)n1 |  | 4.11 µM (active)
COC(=O)Cc1nc2c(N)nc(N)nc2[nH]c1=O | -1.99% (inactive) | 
CC(=O)Nc1ccc(Nc2cc(C)nc(Nc3ccc(NC(C)=O)cc3)n2)cc1 | 3.9% (inactive) | 
COc1ccc(/C=C(\C#N)c2c[nH]c3ccccc23)cc1 |  | 13 µM (active)
CCN(/N=C/c1ccccc1)c1cc(=O)n(C)c(=O)[nH]1 | -8.5% (inactive) | 
CC(=O)Nc1ccc(OCC(O)CN2CCN(c3ccccc3Cl)CC2)cc1 (stereo not drawn) | 9.34% (inactive) | 
COc1cc(NS(=O)(=O)c2ccc(N/C=C(\C=O)c3nc4cc(Cl)ccc4o3)cc2)nc(OC)n1 |  | 20.6 µM (active)
CC1(C)Cc2c(cnn2-c2cccc(F)c2)C(NC(=O)c2cc[n+]([O-])cc2)C1 (stereo not drawn) | -1.98% (inactive) | 
Cc1ccc(O)c(CNc2nc3ccccc3[nH]2)c1 | 8.95% (inactive) | 
O=C(N/N=C/c1coc2ccccc2c1=O)c1cc2ccccc2o1 | 17.6% (inactive) | 
Cc1cccc(C(=O)N[C@H](C(=O)NCc2cccs2)C(C)C)c1 | 1.53% (inactive) | 
CCCCOC(=O)Cn1c(=N)n(CCN(CC)CC)c2ccccc21 | -8.39% (inactive) | 
O=C(O[C@@H]1[C@H](Cc2ccccc2)NS(=O)(=O)[C@H]2C[C@@H]3C=C[C@]12O3)c1ccccc1Br | -7.18% (inactive) | 
COc1ccc2[nH]c3c(c2c1)CCN1C(=O)C(CC(=O)NCCCN(C)C)C[C@H](C(=O)N2CCOCC2)[C@@]31CCC1CCCC1 (stereo partly drawn) | 10.8% (inactive) | 

SMILES | activity, positive = re-replication | Potency
Cc1ccc(C(=O)O)c(NC=O)c1OCc1ccccc1 | 0.724% (inactive) | 
COc1ccccc1CNC(=O)c1cc(=O)c2ccccc2o1 | -23.8% (inactive) | 
COC(=O)CCCCCN1C(=O)NC(c2ccc(-c3ccccc3)cc2)C(C(=O)OCc2ccccc2)=C1C (stereo not drawn) |  | 3.26 µM (active)
O=C(CS(=O)(=O)c1cn(Cc2cccc(F)c2)c2ccccc12)N1CCCCC1 | -1.38% (inactive) | 
COc1cc(/C=C/C(=O)OCC(=O)NC2CC2)cc(OC)c1OC | -2.1% (inactive) | 
Cc1cc(C)c(C#N)c(SCc2[nH]nc3c2C(c2ccccc2)C(C#N)=C(N)O3)n1 (stereo not drawn) | -7.51% (inactive) | 
CC(=O)Nc1ccc(-c2csc(NC(=O)Nc3ccccc3)n2)cc1 |  | 20.6 µM (active)
COc1ccc(CNC(=O)COC(=O)c2c(C)nn(-c3ccccc3)c2C)cc1OC | -1.39% (inactive) | 
CC1C(C)N(C(=O)CCl)c2ccccc2N1C(=O)CCl (stereo not drawn) |  | 7.31 µM (active)
Cn1nccc1C(=O)NC1CCCc2c1cnn2-c1ccccc1F (stereo not drawn) | 10.6% (inactive) | 
CC/C(=N\NC(=O)c1ccccc1Cl)c1ccc(Br)s1 | 4.13% (inactive) | 
O=C(OCCOc1ccccc1F)c1cc(S(=O)(=O)N2CCOCC2)ccc1F | -9.85% (inactive) | 
O=C1c2cccc3cc(Br)cc(c23)C(=O)N1Nc1ccccc1 | 1.71% (inactive) | 
CC1CN(Cc2ccco2)C(=S)N(c2ccccc2)C1=O (stereo not drawn) | 22.6% (inactive) | 
O=C(Nc1nc2c(F)cc(F)cc2s1)C1COc2ccccc2O1 (stereo not drawn) | 5% (inactive) | 
O=C1OC(Oc2ccc(Br)cc2)(c2ccccc2)c2ccccc21 (stereo not drawn) |  | 11.6 µM (active)
COc1ccc(-c2cc3ncccc3cn2)cc1 | 11.1% (inactive) | 
CCC(CO)Oc1cc(NC(=O)c2ccc(Cl)cc2)c2ncn(C(C)C)c2c1 (stereo not drawn) | 0.301% (inactive) | 
CCN(C[C@H]1N[C@@](CC)(C(=O)OC)[C@H]2C(=O)N(Cc3ccccc3)C(=O)[C@@H]12)S(=O)(=O)c1ccccc1 | 0.775% (inactive) | 
Cc1cccc2cc3c(N)c(C(=O)N4CCCc5ccccc54)sc3nc12 |  | 1.3 µM (active)
CN1CCN(S(=O)(=O)c2ccc(N3CCN(c4ccccc4O)CC3)c([N+](=O)[O-])c2)CC1 | 2.95% (inactive) | 
Cc1ccc(NS(=O)(=O)c2ccc(C(C)C)cc2)cc1S(=O)(=O)N1CCOCC1 | 3.51% (inactive) | 
Cc1cccn2c(=O)c3cc(C(=O)NC4CCCCC4)sc3nc12 | 1.95% (inactive) | 
O=C(CSc1nc2ccccc2c(=O)n1Cc1ccc(F)cc1)NCC1CCCO1 (stereo not drawn) | 3.68% (inactive) | 
O=C(/C=C/c1cccc(C(F)(F)F)c1)N1CCN(c2ccccn2)CC1 |  | 9.2 µM (active)
CN(/N=C/c1ccccc1)C(=S)c1ccccc1 | 0.402% (inactive) | 

SMILES | activity, positive = re-replication | Potency
Cc1ccc(S(=O)(=O)N2CCN(C(=O)COC(=O)CNC(=O)c3ccc(C(C)(C)C)cc3)CC2)c(C)c1 | -2.41% (inactive) | 
CCCCCCc1cc2cc(-c3nnc(-c4ccccc4)o3)c(=O)oc2cc1O |  | 1.46 µM (active)
O=C(CCCOc1ccccc1)NNC(=O)c1ccc(Cl)cc1 | -2.69% (inactive) | 
CCCCCCSc1ccc([C@@H]2[C@H]3C(=O)N(CC)C(=O)[C@H]3[C@]3(C(=O)OC)CCCCN23)cc1 | -61.3% (inactive) | 
COc1ccc(-c2nnc(SC(C)C(=O)NC3CC3)o2)cc1 (stereo not drawn) | 11.4% (inactive) | 
Cc1ccc(S(=O)(=O)N2CCN(c3ccccc3)CC2)cc1C | 1.22% (inactive) | 
N=C1C(c2nc3ccccc3s2)=C(O)CN1NC(=O)c1ccc([N+](=O)[O-])cc1 |  | 3.66 µM (active)
CCC(C)c1ccc(NC(=O)COC(=O)C2CCCC2)cc1 (stereo not drawn) | -2.86% (inactive) | 
Cc1cc(C)cc(NC(=O)C(c2ccccc2)N2CCN(CC(=O)N3CCCC3)CC2)c1 (stereo not drawn) | 0.469% (inactive) | 
O=C1CCC/C=C\C[C@@H](CC(=O)N(CCO)Cc2ccccc2)C(=O)NCCO1 | -0.188% (inactive) | 
CCC(C)NC(=O)c1ccc(NC(=O)CC2SC(N3CCCCC3)=NC2=O)cc1 (stereo not drawn) | -1.6% (inactive) | 
CC/C(=C\c1ccc(Cl)cc1)c1ccncc1 | 8.16% (inactive) | 
O=C(O[C@H]1[C@H](Cc2ccccc2)NS(=O)(=O)[C@H]2C[C@@H]3C=C[C@]12O3)c1ccc([N+](=O)[O-])cc1 | 0.151% (inactive) | 
COc1ccc(CCNC(=O)COC(=O)c2cnc(Cl)c(Cl)c2)cc1 | 8.58% (inactive) | 
COc1ccc(-c2csc(Nc3ccccn3)n2)cc1 | 0.252% (inactive) | 
COc1ccc(CNC(=O)c2cc3c(=O)n4ccccc4nc3n(CC3CCCO3)c2=N)cc1 (stereo not drawn) |  | 9.2 µM (active)
Cc1ccc(C(C)C)cc1OCC(=O)Nc1ccccc1N1CCCC1 |  | 20.6 µM (active)
O=C1NCC(c2ccccc2)(c2ccccc2)C(=O)N1 | -6.97% (inactive) | 
O=C(Nc1cccc(C(F)(F)F)c1)c1cc(Br)cc(Br)c1O |  | 4.73 µM (active)
Cc1nc(-c2ccc(F)cc2)c(CC(=O)N(C)CC(=O)Nc2c(C)cccc2C)s1 | 2.01% (inactive) | 
CC(=O)c1ccc(OCCCC(=O)Nc2ccc(C)c(S(=O)(=O)N3CCOCC3)c2)cc1 | 6.11% (inactive) | 
C[C@H]1CN([C@@H](C)CO)C(=O)Cc2cc(NC(=O)Cc3ccccc3)ccc2O[C@H]1CN(C)S(=O)(=O)c1cccs1 | 5.07% (inactive) | 
C=CCn1c(=O)n(C)c2c(=O)n(C)c(=O)n(C)c21 | -42.5% (inactive) | 
CCOC(=O)c1sc(=NC(=O)c2ccc(Br)cc2)n(C)c1C | -1.22% (inactive) | 
CCN1C[C@@H]2[C@@H]3C(=O)N(Cc4ccccc4)C(=O)[C@@H]3[C@](Cc3ccccc3)(C(=O)OC)N2C1=NC1CCCCC1 | -4.94% (inactive) | 
CCOC(=O)c1c(C)[nH]c(C)c1S(=O)(=O)N(C)CC(=O)Nc1ccccc1C | -2.08% (inactive) | 

SMILES | activity, positive = re-replication | Potency
O=C(c1c(F)cccc1Cl)N1CCN(S(=O)(=O)c2ccc3c(c2)OCCCO3)CC1 | -3.92% (inactive) | 
CCOC(=O)C1=C(C)N(C[C@@H]2CC[C@@H](Cc3ccc(-c4ccccc4)cc3)O2)C(=O)NC1c1ccc([N+](=O)[O-])cc1 (stereo partly drawn) | -15.2% (inactive) | 
O=C(COC(=O)c1cccnc1Cl)NC12CC3CC(CC(C3)C1)C2 | 9.09% (inactive) | 
CN1C(=O)c2ccc(NC(=O)C3CCCCC3)cc2C1=O |  | 10.3 µM (active)
Clc1ccccc1CSc1nnc(-c2ccco2)c(-c2ccco2)n1 |  | 18.4 µM (active)
COc1ccc(CCNC(=O)Cc2ccc(C)cc2)cc1OC | 3% (inactive) | 
COC(=O)c1cc(Oc2ccc(S(=O)(=O)N3CCOCC3)cc2[N+](=O)[O-])cc(C(=O)OC)c1 | 2.23% (inactive) | 
CC(C)(C)Cc1nnc(NC(=O)c2cc(-c3ccccc3)nc3ccccc23)s1 | 19.2% (inactive) | 
CC(=O)Nc1cccc(-c2cnc3ccccc3n2)c1 | -6.84% (inactive) | 
c1ccc(CSc2ncnc3c2sc2nc(N4CCOCC4)c4c(c23)CCCC4)cc1 | 7.01% (inactive) | 
CN(CC(=O)Nc1ccc(C(N)=O)cc1)S(=O)(=O)c1ccc2c(c1)OCCO2 | -1.22% (inactive) | 
COc1ccc2nc(SCC(=O)Nc3c(C)cc(C)cc3C)[nH]c2c1 | -1.39% (inactive) | 
COc1ccc(S(=O)(=O)Nc2ccc3oc(C)c(C(C)=O)c3c2)cc1 |  | 5.17 µM (active)
O=C(Nc1cccc(Br)c1)C1CC(=O)N(C2CCCC2)C1 (stereo not drawn) | 0.188% (inactive) | 
Cn1nnnc1SCC(=O)Nc1sccc1C(N)=O | 0.751% (inactive) | 
Cc1ccc(S(=O)(=O)Nc2ccc(F)c(S(=O)(=O)N3CCOCC3)c2)cc1 | -46% (inactive) | 
O=[N+]([O-])c1cc2ccccc2nc1-c1ccccc1 | 5.75% (inactive) | 
O=C(Nc1ccc(C(F)(F)F)cc1)c1cccc(-n2cnnn2)c1 | -0.9% (inactive) | 
Cc1ccc(-c2nc3ccccc3[nH]2)cc1NC(=O)c1sc2ccccc2c1Cl |  | 20.6 µM (active)
S=c1[nH]nc(-c2cccnc2)n1/N=C/C(Cl)=C\c1ccccc1 |  | 13 µM (active)
CN(Cc1ccc(CNC[C@H]2O[C@@H](n3cnc4c(N)ncnc43)[C@H](O)[C@@H]2O)o1)S(C)(=O)=O | -3.25% (inactive) | 
CC(=O)Nc1ccc(S(=O)(=O)NC(C)C(=O)OCCOc2ccc(F)cc2)cc1 (stereo not drawn) | -3.06% (inactive) | 
Cc1ccc(S(=O)(=O)N2CCCCC2)cc1NC(=O)[C@@H]1CCCN1C(=O)c1cccs1 | -5.26% (inactive) | 
CN(C)C(=O)N=NC(=O)N(C)C | -20.3% (inactive) | 
COc1ccccc1C(=O)NCC(=O)NCCSc1ccc(Br)cc1 | -0.726% (inactive) | 
